Assay [1] in a line: small molecules captured by biotinylated probe aFSTL3 – biochemical, small-molecule microarray, fluorescence 635/667, stem cell growth factor project, primary screen (AID 1064).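 Further: measures binding of the biotinylated anti-FSTL3 antibody to printed compounds.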 The conditions noted are these: higher = more signal.
Assay [2] is described as follows: binders from COS7 lysate, DM2A8 probe, primary screen, torsin A project, cell lysate, small-molecule microarray, fluorescence 635/667 (AID 1065). The note with it: higher = more signal, COS7 lysate expressing mutant human TOR1A.
Assay [3] can be described thus: small molecules captured by biotinylated probe aFGF2 – biochemical, small-molecule microarray, fluorescence 635/667, stem cell growth factor project, primary screen (AID 1067).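 Further: measures binding of biotinylated aFGF2 protein to printed compounds on slides; z-score merges feature fluorescence and signal-to-noise across triplicate slides.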 The note with it: higher = more signal.
Assay [4] can be described thus: small molecules captured by biotinylated probe aFGF10 – biochemical, small-molecule microarray, fluorescence 635/667, stem cell growth factor project, primary screen (AID 1071).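 Further: score merges 667 nm spot intensity and signal to noise from triplicate slides.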 The conditions noted are these: higher = more signal.
The target in assay [5] is Neurogenic locus notch homolog protein 2 (Homo sapiens) (UniProt Q04721). Put plainly: small molecules binding Notch2 protein – biochemical, small-molecule microarray, 635 nm fluorescence, stem cell growth factors, primary screen (AID 1073). The conditions noted are these: higher = more signal.
Neurogenic locus notch homolog protein 2 (Homo sapiens), sequence (Q04721 whole entry, looked up, canonical isoform): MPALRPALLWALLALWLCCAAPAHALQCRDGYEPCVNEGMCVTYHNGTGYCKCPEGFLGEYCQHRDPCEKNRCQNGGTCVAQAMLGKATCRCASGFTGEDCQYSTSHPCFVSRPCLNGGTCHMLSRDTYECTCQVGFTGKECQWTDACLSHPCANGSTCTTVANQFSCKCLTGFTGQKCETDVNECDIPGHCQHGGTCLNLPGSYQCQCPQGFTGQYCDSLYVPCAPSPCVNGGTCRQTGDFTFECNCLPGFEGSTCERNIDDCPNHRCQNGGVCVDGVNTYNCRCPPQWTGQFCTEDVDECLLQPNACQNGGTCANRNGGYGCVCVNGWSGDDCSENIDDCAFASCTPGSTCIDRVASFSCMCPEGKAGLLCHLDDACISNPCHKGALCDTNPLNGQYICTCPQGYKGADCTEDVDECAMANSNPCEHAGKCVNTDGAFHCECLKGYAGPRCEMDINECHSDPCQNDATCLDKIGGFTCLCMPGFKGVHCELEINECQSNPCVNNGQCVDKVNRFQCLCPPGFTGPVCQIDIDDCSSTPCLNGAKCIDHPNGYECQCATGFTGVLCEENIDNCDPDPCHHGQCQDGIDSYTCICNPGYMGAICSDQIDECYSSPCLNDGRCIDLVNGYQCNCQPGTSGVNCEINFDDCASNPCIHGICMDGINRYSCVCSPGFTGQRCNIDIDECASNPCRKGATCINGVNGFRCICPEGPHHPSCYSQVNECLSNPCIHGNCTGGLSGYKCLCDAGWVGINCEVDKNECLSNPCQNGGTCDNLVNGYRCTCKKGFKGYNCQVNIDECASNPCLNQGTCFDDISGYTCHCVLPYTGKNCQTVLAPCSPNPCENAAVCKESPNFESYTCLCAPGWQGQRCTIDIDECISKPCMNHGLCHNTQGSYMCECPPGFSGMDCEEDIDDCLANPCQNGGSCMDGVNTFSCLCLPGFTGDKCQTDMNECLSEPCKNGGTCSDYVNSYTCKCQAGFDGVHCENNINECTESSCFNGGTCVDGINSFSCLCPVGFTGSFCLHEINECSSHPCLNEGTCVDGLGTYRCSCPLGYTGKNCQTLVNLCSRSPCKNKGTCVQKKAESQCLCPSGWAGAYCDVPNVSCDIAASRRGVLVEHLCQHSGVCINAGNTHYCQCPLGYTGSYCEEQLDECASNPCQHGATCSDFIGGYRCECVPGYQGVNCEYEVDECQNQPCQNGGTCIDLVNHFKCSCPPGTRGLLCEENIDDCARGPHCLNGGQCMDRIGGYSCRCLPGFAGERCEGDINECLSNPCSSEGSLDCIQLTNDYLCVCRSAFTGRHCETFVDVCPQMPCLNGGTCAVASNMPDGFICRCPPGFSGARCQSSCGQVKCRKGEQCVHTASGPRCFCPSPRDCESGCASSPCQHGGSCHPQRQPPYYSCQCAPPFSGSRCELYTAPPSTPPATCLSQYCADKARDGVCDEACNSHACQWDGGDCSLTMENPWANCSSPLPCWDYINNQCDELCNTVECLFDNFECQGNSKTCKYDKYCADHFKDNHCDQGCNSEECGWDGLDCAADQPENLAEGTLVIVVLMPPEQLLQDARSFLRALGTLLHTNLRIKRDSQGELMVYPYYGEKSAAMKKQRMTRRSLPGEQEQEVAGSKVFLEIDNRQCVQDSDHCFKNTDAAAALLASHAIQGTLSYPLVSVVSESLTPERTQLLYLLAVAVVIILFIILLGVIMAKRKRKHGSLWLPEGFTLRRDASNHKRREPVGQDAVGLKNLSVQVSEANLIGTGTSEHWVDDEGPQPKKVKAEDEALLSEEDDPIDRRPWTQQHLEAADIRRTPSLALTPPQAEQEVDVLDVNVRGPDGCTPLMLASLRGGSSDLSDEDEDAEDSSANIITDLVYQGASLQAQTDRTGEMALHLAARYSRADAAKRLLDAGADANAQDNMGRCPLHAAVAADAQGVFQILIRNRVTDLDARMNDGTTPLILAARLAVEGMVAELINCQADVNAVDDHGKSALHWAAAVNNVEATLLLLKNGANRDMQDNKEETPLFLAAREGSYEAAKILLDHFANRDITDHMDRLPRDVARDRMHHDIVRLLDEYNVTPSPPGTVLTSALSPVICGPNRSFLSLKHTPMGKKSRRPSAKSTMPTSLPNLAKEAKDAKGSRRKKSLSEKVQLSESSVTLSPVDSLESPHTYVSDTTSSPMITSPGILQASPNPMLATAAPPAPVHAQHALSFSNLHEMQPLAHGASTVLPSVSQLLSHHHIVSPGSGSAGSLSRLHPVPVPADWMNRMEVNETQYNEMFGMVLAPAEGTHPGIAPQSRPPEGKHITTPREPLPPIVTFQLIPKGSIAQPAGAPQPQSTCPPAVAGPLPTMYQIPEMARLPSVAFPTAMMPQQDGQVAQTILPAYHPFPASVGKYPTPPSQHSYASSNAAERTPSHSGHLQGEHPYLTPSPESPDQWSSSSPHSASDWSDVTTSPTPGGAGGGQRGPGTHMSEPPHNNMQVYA
For assay [6], the target named is Pro-neuregulin-1, membrane-bound isoform (Homo sapiens) (UniProt Q02297). Put plainly: small molecules binding neuregulin-1 protein – biochemical, small-molecule microarray, fluorescence 635/667, psychiatric disease protein project, primary screen (AID 1075).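 Further: score combines 667 nm spot fluorescence with signal to noise.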 The conditions noted are these: NRG1 binding, 635 nm fluorescence, higher = more signal.
Pro-neuregulin-1, membrane-bound isoform (Homo sapiens), sequence (Q02297 whole entry, looked up, the tested form may be a part, canonical isoform): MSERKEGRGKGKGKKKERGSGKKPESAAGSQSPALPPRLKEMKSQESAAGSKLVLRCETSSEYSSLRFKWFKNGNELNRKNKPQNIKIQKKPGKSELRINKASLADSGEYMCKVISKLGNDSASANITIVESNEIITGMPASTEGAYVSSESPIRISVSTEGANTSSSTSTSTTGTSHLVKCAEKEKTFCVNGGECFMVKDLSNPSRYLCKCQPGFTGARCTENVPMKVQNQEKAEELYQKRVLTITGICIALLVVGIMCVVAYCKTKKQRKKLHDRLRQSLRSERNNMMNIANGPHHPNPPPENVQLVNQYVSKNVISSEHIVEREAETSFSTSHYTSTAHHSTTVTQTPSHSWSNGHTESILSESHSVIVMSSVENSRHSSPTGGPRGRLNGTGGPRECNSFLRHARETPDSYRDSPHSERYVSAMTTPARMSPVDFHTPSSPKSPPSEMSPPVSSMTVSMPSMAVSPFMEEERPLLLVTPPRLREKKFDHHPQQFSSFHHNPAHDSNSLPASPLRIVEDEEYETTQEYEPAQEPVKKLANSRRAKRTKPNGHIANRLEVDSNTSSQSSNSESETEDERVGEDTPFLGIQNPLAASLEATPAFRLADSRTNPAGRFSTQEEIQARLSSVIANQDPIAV
For assay [7], the system named is Neuregulin-1 EGF-like domain. Put plainly: small molecules binding NRG1 EGF domain – biochemical, small-molecule microarray, 635 nm fluorescence, primary screen (AID 1081).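 Further: binding of the protein to compounds printed on small-molecule microarray slides.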 The note with it: higher = more signal.
The nature of assay [8]: FRG1 expression reporter modulators in myotubes – cell-based, C2C12 myotubes, firefly/Renilla luciferase, luminescence, FRG1 inhibition for FSHD, primary screen (AID 1084). The conditions noted are these: FRG1 promoter luciferase, higher = more signal, called active from +8 up or from −8 down.
The nature of assay [9]: small molecules captured by biotinylated probe aFST – biochemical, small-molecule microarray, fluorescence 635/667, stem cell growth factor project, primary screen (AID 1086).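 Further: score merges 667 nm fluorescence with signal-to-noise of each printed compound spot.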 The note with it: higher = more signal.
Assay [10] is described as follows: binders of probe aHhip on microarray, primary screen, stem cell growth factor project, biochemical, small-molecule microarray, fluorescence 635/667 (AID 1087).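 Further: score merges spot fluorescence at 667nm with spot signal to noise ratio.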 The note with it: higher = more signal.
For assay [11], the system named is PRMT1 (protein arginine N-methyltransferase 1). Put plainly: small molecules binding arginine methyltransferase PRMT1 – biochemical, small-molecule microarray, 635 nm fluorescence, primary screen (AID 1088).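 Further: binding of Prmt1 protein to compounds spotted on small-molecule microarray slides.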 The note with it: higher = more signal.
Assay [12] can be described thus: growth effects on S. cerevisiae YJM789 – YJM789 clinical isolate, OD600, 24 h, basal, primary screen (AID 1089).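 Further: growth of clinical yeast isolate S. cerevisiae YJM 789 seeded 1000 cells per well; test concentration not given here.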 The note with it: higher = more signal, called active from +8 up or from −8 down.
Assay [13] in a line: S. pombe growth modifiers, basal conditions – strain 972, OD600, 24 h, no modulator, primary screen (AID 1090).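 Further: basal condition with compound alone and no growth modifier present; test concentration not given here.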 The conditions noted are these: S. pombe 972 growth, higher = more signal, called active from +8 up or from −8 down.
The nature of assay [14]: budding yeast growth modifiers under rapamycin – strain BY4716, OD600, 96 h, primary screen (AID 1091). Further: test concentration not given here. The note with it: S. cerevisiae BY4716 + rapamycin, higher = more signal, called active from +8 up or from −8 down.
Assay [15] addresses Torsin-1A-interacting protein 2 (Homo sapiens) (UniProt Q8NFQ8). Kind of assay: small molecules binding lysate-expressed LULL1 – cell lysate, human LULL1 lysate, 635/667 nm fluorescence, primary screen (AID 1092).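 Further: score merges per-feature 667 nm fluorescence with signal-to-noise.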 The note with it: small-molecule microarray, hLULL1 lysate binding, 635 nm fluorescence; higher = more signal.
Assay [16] in a line: optical density change of DRC41 E. coli – strain DRC41, OD650, 24 h, E. coli filamentation project, primary screen (AID 1093).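 Further: MC1000 strain lacking acrAB efflux and sulA so SOS filamentation is blocked; test concentration not given here.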 The conditions noted are these: E. coli DRC41 growth, higher = more signal, called active from +8 up or from −8 down.
Assay [17] is described as follows: probe aLefty2 binding to arrayed compounds – biochemical, biotinylated probe, 635/667 nm fluorescence, primary screen (AID 1094).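 Further: score merges spot fluorescence near 667 nm with spot signal-to-noise ratio.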 The note with it: small-molecule microarray, higher = more signal.
Assay [18] has as its system Noggin (protein binding on small-molecule microarray). Put plainly: small molecules binding Noggin protein – biochemical, 635/667 nm fluorescence, primary screen (AID 1095).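 Further: score merges 667 nm feature fluorescence with signal to noise over triplicate slides.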 The conditions noted are these: 635 nm fluorescence, higher = more signal.
In assay [19] the target is Neurogenic locus notch homolog protein 3 (Homo sapiens) (UniProt Q9UM47). Kind of assay: small molecules binding NOTCH3 protein – biochemical, 635/667 nm fluorescence, primary screen (AID 1096). The conditions noted are these: small-molecule microarray, 635 nm fluorescence, higher = more signal.
Assay [20] in a line: probe aEGFR binding to arrayed compounds – biochemical, biotinylated probe, 635/667 nm fluorescence, primary screen (AID 1097).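 Further: probe is a biotinylated anti-EGFR antibody binding compounds printed on slides; score combines fluorescence near 667 nm and signal to noise of each spot.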 The conditions noted are these: small-molecule microarray, higher = more signal.

The source of these data is PubChem BioAssay.

Calls of active or inactive are those of the source.

Torsin-1A-interacting protein 2 (Homo sapiens), sequence (Q8NFQ8 whole entry, looked up): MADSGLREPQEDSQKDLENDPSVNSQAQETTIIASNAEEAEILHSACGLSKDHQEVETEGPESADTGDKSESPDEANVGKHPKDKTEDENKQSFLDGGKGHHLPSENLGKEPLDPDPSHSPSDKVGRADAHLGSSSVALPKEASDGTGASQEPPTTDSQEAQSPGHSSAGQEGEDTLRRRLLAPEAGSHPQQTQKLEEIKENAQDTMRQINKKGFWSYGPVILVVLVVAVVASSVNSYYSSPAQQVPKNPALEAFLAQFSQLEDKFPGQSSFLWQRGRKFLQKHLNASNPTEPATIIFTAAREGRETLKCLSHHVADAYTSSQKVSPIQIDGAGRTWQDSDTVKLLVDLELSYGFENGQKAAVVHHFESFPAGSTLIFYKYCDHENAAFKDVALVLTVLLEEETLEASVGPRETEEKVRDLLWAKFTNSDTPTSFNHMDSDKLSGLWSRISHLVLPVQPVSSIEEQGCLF

In the case of `CN(C)C(=O)[C@]1(Cc2ccccc2N=[N+]=[N-])N=C(c2ccc(OCCCO)cc2)O[C@@H]1c1ccccc1N=[N+]=[N-]`, the composite z-score came out at 0.0009 in assay [1]; 0.827 in [2]; 0.0155 in assay [3]; 0.183 in [4]; 1.47 in assay [5]; 1.01 in assay [6]. The composite z-score in assay [7] was found to be 1.26; in assay [9], 1.15; in assay [10], 0.0373; in [11] it was 1.55; in assay [15] it was 3.2; in assay [17] it was 0.191. Also, the composite z-score is 0.923 in assay [18], 1.07 in assay [19] and -0.0111 in [20]. The z-score in [8] is -1.74 (inactive); in assay [12], -2.43 (inactive); in assay [13], -2.73 (inactive); in [14], 4.05 (inactive); in assay [16], 0.799 (inactive).

For `C=CCNC(=O)[C@H]1[C@@H]2C(=O)O[C@@H](c3ccccc3)[C@@H](c3ccccc3)N2[C@@H](c2ccccc2OCCO)[C@]12C(=O)Nc1ccc(C#CCCO)cc12`, the composite z-score is 0.103 in assay [1]; -0.773 in assay [2]; 0.882 in [3]; -0.0077 in assay [4]; 0.119 in assay [5]; 0.82 in [6]. In addition, the composite z-score was 0.537 in assay [7]; -0.155 in assay [9]; 0.142 in assay [10]; -0.294 in assay [11]; 2.24 in [15]; -0.0617 in [17]. Also, the composite z-score in assay [18] is -0.76; in [19] it was -0.104; in assay [20] it was -0.0353. Also, the z-score was -5.02 (inactive) in assay [8]; 1.69 (inactive) in [12]; -0.648 (inactive) in assay [13]; 4.32 (inactive) in assay [14]; -0.462 (inactive) in [16].

Regarding `CN(C)CCCCCCNC(=O)[C@H]1C[C@H]2C(=O)N3CCC[C@H]3C(=O)N2[C@H]1c1ccc(O)cc1`, the composite z-score in [1] was -0.0698; in [2], 1.93; in assay [3], 0.0082; in [4], 1.16; in assay [5], 0.863; in assay [6], 0.854. Besides, the composite z-score in assay [7] was determined as 1.49; in assay [9], 0.2; in [10], 0.151; in assay [11], 1.53; in assay [15], 2.9; in assay [17] it was 0.172. Further, the composite z-score in assay [18] worked out at 1.74; in [19] it was 1.07; in [20], 0.475. The z-score in assay [8] was 3.92 (inactive); in assay [12], -0.389 (inactive); in assay [13] it was -1.4 (inactive); in assay [14], 0.24 (inactive); in assay [16], 1.95 (inactive).

As for `COc1ccc(C#Cc2ccc3c(c2)[C@]2(C(=O)N3)[C@H](c3ccccc3OCCO)N3[C@H](c4ccccc4)[C@H](c4ccccc4)OC(=O)[C@H]3[C@@H]2C(=O)Nc2nc3ccccc3s2)cc1`, the composite z-score in assay [1] was -0.541; in assay [2], -0.0327; in [3], -0.0232; in [4], 0.615; in [5] it was 1.18; in assay [6], 0.65. For the same molecule, the composite z-score was 1.17 in [7]; 0.362 in assay [9]; -0.0618 in [10]; 1.54 in assay [11]; 1.95 in [15]; 0 in assay [17]. In addition, the values for the composite z-score in [18], in assay [19] and in assay [20] were 0.785, 1.09 and -0.0549, respectively. Also, the z-score is 2.1 (inactive) in assay [8]; 2.95 (inactive) in assay [12]; 1.47 (inactive) in assay [13]; 0.871 (inactive) in assay [14]; 0.0309 (inactive) in assay [16].

Turning to `Oc1ccc2cc[n+](Cc3sc4ccccc4c3Cl)cc2c1`, the composite z-score in assay [1] was 0.997; in assay [2], -0.466; in [3], -0.0976; in assay [4], -0.299; in assay [5], -0.308; in assay [6] it was -0.159. Moreover, the composite z-score in assay [7] worked out at 1.64; in assay [9], 0.031; in assay [10] it was 0.16; in assay [11] it was 0.599; in [15] it was 3.37; in [17], 0.217. Moreover, the composite z-score in assay [18] was 0.311; in [19], 0.207; in [20], -0.0409. Besides, the z-score in assay [8] was 1.7 (inactive); in assay [12], 0.0335 (inactive); in assay [13], -1.43 (inactive); in assay [14], 2.3 (inactive); in assay [16], -1.82 (inactive).
